In PubChem BioAssay (NCI):
About 83,000 compounds went through this panel and 20% of them were active in at least one assay; those are over-represented in the sample as a whole.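 For each line, cells grew in 96-well plates with the test compound present at a single concentration for 48 hours.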 A number with no mark means an inactive call. Activity calls are given as the source filed them. Rule for the calls: active = growth percent below 10; inactive = the rest.

The compounds below were run on HL-60(TB) leukemia (assay: NCI-60 one-dose screen, 48 h (100 = growth as untreated, 0 = no growth, -100 = all killed)). Conditions: 10 µM unless noted.

Row | SMILES | growth
1 | CCCCCCN(C)Cc1ccc(OCCOc2ccc(CN(C)CCCCCC)cc2)cc1 | -43.4% (active)
2 | Cc1cc(N2CCOCC2)nc(N(CCNc2ccnc3cc(Cl)ccc23)Cc2ccco2)n1 | -65.1% (active)
3 | CC(=O)OC[C@H]1OC(Sc2sc(C(=O)c3ccc(C)cc3)c(N)c2-c2nc3ccccc3s2)[C@H](OC(C)=O)[C@@H](OC(C)=O)[C@@H]1OC(C)=O (stereo not given in full) | 80%
4 | O=C(O)c1ccccc1Nc1cccc(S(F)(F)(F)(F)F)c1 | 96.9%
5 | C=CCC(CCCC)(C(=O)OCC)C(=O)OCC | 80.6%
6 | CN(C)CCNC(=O)c1ccc(-c2nc3ccc4[nH]ncc4c3c3c2C2CCC3C2)cc1 (stereo not given) | -20.6% (active)
7 | OC(c1ccccc1)c1ccccn1 (stereo not given) | 99.9%
8 | O=C1/C(=C/c2ccc(O)cc2)COc2ccc(-c3ccccc3)cc21 | -51% (active)
9 | COc1cc(N)c2ncccc2c1SC | 107%
10 | O=C1c2cccnc2C(=O)c2c1c(C(=O)OCCCN1CCOCC1)c1ccccn21 | -3.63% (active)
11 | NS(=O)(=O)c1ccc(-n2ncc3c(NC4CCCCC4)ncnc32)cc1 | 70.7%
12 | COc1cccc(-c2nc3sccn3c2-c2ccnc(NCCN3CCCNS3(=O)=O)n2)c1 | 108%
13 | Cc1ccc(Cc2cnc(NC(=O)CN3C(=O)/C(=C\c4ccccc4)SC3=S)s2)cc1 | 99.6%
14 | O=C(Nc1ccncc1)C(=O)c1cn(S(=O)(=O)c2cccc3ccccc23)c2ccccc12 | 64%
15 | CCCCCCNC(=O)Oc1ccc(/C(=C(\C)c2ccccc2)c2ccc(OCCN(CC)CC)cc2)cc1 | 9.56% (active)
